# A selection: hits, their analogues and other compounds. The true share with any hit is near 27%.
# sEH act: soluble epoxide hydrolase activators, primary screen, biochemical, human sEH; Bifunctional epoxide hydrolase 2 (Homo sapiens), P34913; 0.04% of 91,000 active; purified human sEH enzymatic activity, activator screen; AID 717, 2007; activation, % at 2 µM; in the data active means activation above about 37%
# Target sequence (P34913 whole entry, looked up): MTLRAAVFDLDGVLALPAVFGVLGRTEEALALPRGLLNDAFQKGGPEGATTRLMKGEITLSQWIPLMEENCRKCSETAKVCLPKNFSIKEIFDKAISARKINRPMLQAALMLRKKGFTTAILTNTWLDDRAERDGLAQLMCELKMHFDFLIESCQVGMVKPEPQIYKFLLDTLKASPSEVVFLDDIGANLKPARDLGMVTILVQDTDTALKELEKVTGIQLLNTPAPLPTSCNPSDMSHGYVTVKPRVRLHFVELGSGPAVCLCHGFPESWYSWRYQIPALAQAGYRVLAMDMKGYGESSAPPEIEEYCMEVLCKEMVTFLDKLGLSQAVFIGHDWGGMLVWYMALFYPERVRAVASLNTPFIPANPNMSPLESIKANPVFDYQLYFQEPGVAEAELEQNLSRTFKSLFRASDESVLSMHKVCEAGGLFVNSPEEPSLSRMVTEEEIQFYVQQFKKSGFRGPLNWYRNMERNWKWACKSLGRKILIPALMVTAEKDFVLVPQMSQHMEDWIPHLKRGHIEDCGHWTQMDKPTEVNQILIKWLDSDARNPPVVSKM
# CYP2C19 act: human CYP2C19 activators, primary screen, biochemical, luminescence; recombinant CYP2C19, luciferin-H EGE luminescence; hits give high values; 0 = fully inhibited enzyme, 1 = untreated enzyme; 96,000 tested, under 10 active; Cytochrome P450 2C19 (Homo sapiens), P33261; activation factor at 5 µM;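 active means activation factor of at least 2 at 5 µM in the primary screen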;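 further: 0 = wells with 2.5 mM tranylcypromine and 1 = vehicle-only wells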
# CYP2C19 inhib: blockers of cytochrome P450 2C19 activity – biochemical, luminescence, ADME assay, primary screen; P33261; CYP2C19 Supersomes, luciferin-H EGE luminescence, 30 min; inhibition, % at 5 µM; 21% of 96,000 active;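 active means CYP2C19 inhibition above a set limit at 5 µM in the primary screen, cut at about 50% in these data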;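 further: plate controls were negative control wells for no effect and 2.5 mM tranylcypromine positive control for full effect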
# sEH inhibitor: soluble epoxide hydrolase inhibitors, primary screen, biochemical, human sEH | 0.34% of 91,000 active | recombinant human sEH enzymatic activity assay | inhibition, % at 2 µM | Bifunctional epoxide hydrolase 2 (Homo sapiens), P34913 | AID 707, 2007; in the data active means inhibition above about 80%
# CYP2C9 activ: human CYP2C9 activators, primary screen, biochemical, luminescence; Cytochrome P450 2C9 (Homo sapiens), P11712; recombinant CYP2C9, luciferin-H conversion; hits give high values; factor 1 = untreated enzyme, 0 = blocked; activation factor at 5 µM; 1.4% of 96,000 active; AID 1024, 2008;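 active means activation factor of 2 or more for CYP2C9 at a 5 µM dose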;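 further: 0 = sulfaphenazole-blocked wells and 1 = vehicle-only wells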
# CYP2C9 inhib: blockers of cytochrome P450 2C9 activity – biochemical, luminescence, ADME assay, primary screen | P11712 | CYP2C9 Supersomes, luciferin-H conversion | inhibition, % at 5 µM | 20% of 96,000 active | AID 777, 2007;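 active means blocking of liver enzyme CYP2C9 beyond about 50% at 5 µM, limit read from the data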
# An asterisk follows results filed as active; · = not tested or not shown.
SMILES,sEH act,CYP2C19 act,CYP2C19 inhib,sEH inhibitor,CYP2C9 activ,CYP2C9 inhib
N#Cc1c(NC(=O)Cn2cnc3ccccc3c2=O)oc(-c2ccccc2)c1-c1ccccc1,0.2,0.7,33.6,2.0,0.2,83.4*
CCOc1ccccc1CN1C(=O)c2ccccc2C1C(=O)NC(C)CC (stereo not drawn),-12.1,1,-1.5,12.6,1,1.0
CC(C)CCOC(=O)C1C(c2ccccc2)C(C(=O)O)C1c1ccccc1 (stereo not drawn),6.3,0.4,59.3*,-8.7,0.8,22.8
CC(=O)c1cccc(N(C(=O)c2cnccn2)C(C(=O)NCc2ccccc2)c2ccco2)c1 (stereo not drawn),7.1,0.5,53.0*,-3.3,0.8,23.1
COc1ccc(/C=N/c2oc(-c3ccccc3)cc2C#N)cc1OC,4.7,0.5,53.8*,-2.6,0.6,38.0
CC(=O)c1cc(C)ccc1OC(=O)c1cccc2nc(C)oc12,3.8,0.4,57.3*,-0.9,0.4,61.1*
CCOc1ccc(N(CC(=O)NC2CCCC(C)C2C)S(=O)(=O)c2c(C)noc2C)cc1 (stereo not drawn),·,0.9,5.5,·,0.8,17.9
CC1(C)CC(CC(=O)O)(c2ccccc2)CCO1 (stereo not drawn),-3.7,0.9,5.6,3.8,1,3.3
CCOC(=O)N1CCN(C2=NC3(CCCCC3)C(C#N)C(=O)N2)CC1 (stereo not drawn),-2.3,1,-1.2,2.7,1,-0.4
CCCCn1nnnc1SCC(=O)Nc1ccc(C)cc1,-21.8,0.3,71.2*,22.3,0.6,35.6
NC(=O)C1CCN(C(=O)CN2CCN(c3cccc(C(F)(F)F)c3)CC2)CC1,-5.4,1.1,-6.0,8.5,1,-0.2
CCN(C(=O)CSc1nc2cc(C(=O)OC)ccc2c(=O)n1Cc1ccco1)c1cccc(C)c1,-2.3,0.4,64.2*,2.3,0.1,91.6*
Cc1ccc(-n2c(-c3cc(C)n(C)n3)n[nH]c2=S)cc1,1.7,0.9,12.8,-2.9,0.8,16.4
Nc1ccc2c(c1)N1CCN=C1S2,·,1,0.6,·,1,4.2
CC(C)(C)n1nc2c(c1NC(=O)c1ccc(S(=O)(=O)N3CCCC3)cc1)CSC2,-3.4,1.1,-11.2,4.3,0.6,35.8
C/C(O)=C(/C#N)c1nc2ccccc2[nH]1,13.9,1,-2.6,-17.0,1.1,-5.2
CC1(C)CC(=O)C=C(Nc2ccc(S(N)(=O)=O)cc2)C1,1.1,1.1,-5.7,-0.8,0.7,26.5
Cc1cccc(NC(=O)CSc2nnc(-c3ccc(S(=O)(=O)N4CCOCC4)cc3)n2C)c1,3.0,0,99.4*,-2.9,0.5,51.6*
Cc1ccc(C(=O)Nc2ccc(S(=O)(=O)NCc3ccco3)cc2)cc1,-10.5,0.8,21.7,11.8,0.7,26.1
O=C(CN1CCN(c2ccccn2)CC1)N(c1ccccc1)c1ccc2ccccc2c1,·,0.4,56.1*,·,0.5,51.1*
COc1ccc(CNc2nc3ccccc3n2Cc2ccccc2)cc1OC,-2.2,0.5,52.7*,1.8,0.3,65.8*
Fc1ccccc1N1CCN(c2cnc3ccccc3n2)CC1,-20.7,0.7,25.4,22.4,0.9,8.0
Cn1c(SCc2ccccc2)nnc1-c1ccncc1,2.6,0.1,90.8*,-3.0,0.7,34.0
CCOC(=O)CNc1nc(C#N)nc(N2CCOCC2)n1,8.2,1,-4.8,-8.5,1,-2.7
CCCCN1C(=O)C(NC(=O)c2cccnc2)(C(F)(F)F)C2=C1CC(C)(C)CC2=O (stereo not drawn),23.9,1,4.6,-25.4,0.9,10.4
SMILES,sEH act,CYP2C19 act,CYP2C19 inhib,sEH inhibitor,CYP2C9 activ,CYP2C9 inhib
Cc1ccc(C(=O)CSc2nc3cccnc3n2C)cc1,24.7,0.7,31.9,-25.9,1.6,-55.8
Cc1ccc(C(C(=O)NC(C)(C)C)N(Cc2cccs2)C(=O)c2csnn2)cc1 (stereo not drawn),9.4,·,·,-9.7,·,·
O=C(O)c1c[nH]c2ccc(S(=O)(=O)N3CCOCC3)cc12,·,1,0.3,·,1.1,-11.2
Cc1cccc(S(=O)(=O)c2c(N)n(Cc3ccco3)c3nc4ccccc4nc23)c1,15.3,0.1,90.8*,-16.6,0,95.9*
CC(C)Cc1nc(N2CCN(C(=O)C(C)C)CC2)c(C#N)c2c1CCC2,-4.3,0.2,83.7*,7.4,0.2,81.3*
Cc1cc(C(=O)Nc2cccc(C(=O)O)c2)oc1C,·,0.3,66.4*,·,0.7,28.1
Cc1nnc(SC(C)C(=O)Nc2ccc3c(c2)OCCO3)s1 (stereo not drawn),·,0.9,8.0,·,0.8,20.3
Cc1cc(NC(=O)CSc2nc3c(sc4ccccc43)c(=O)n2CCc2ccccc2)n[nH]1,0.8,0.1,94.2*,-3.5,0.6,36.1
CCOc1cc2c3c(c1)C1(C(=O)N3C(C)(C)C=C2C)C(C#N)=C(N)Oc2cc(O)ccc21 (stereo not drawn),-11.7,0.7,34.6,14.5,0.4,56.2*
CC(C)Cc1ccc(S(=O)(=O)N2CCCC2)cc1,6.8,0.1,90.9*,-4.3,0.2,78.2*
Cc1ccc(C(=O)Cn2nnc3c(sc4nc5c(c(-c6ccccc6)c43)CCC5)c2=O)cc1,-45.3,1.1,-6.5,45.3,0.7,31.8
Oc1ccc(CN2CCCCC2)c2cccnc12,7.0,·,·,-1.8,·,·
CC1CC(C)CN(CCOc2ccc(Cl)cc2Cl)C1 (stereo not drawn),8.4,0,98.4*,-9.8,0.9,6.9
Cc1n[nH]c(C)c1C(=O)CC1(O)C(=O)N(CCc2ccccc2)c2ccc(Br)cc21 (stereo not drawn),4.9,0.4,55.7*,-6.1,0.3,66.2*
Cc1c(C(=O)N2CCCCCC2)oc2ccccc12,1.4,0.1,91.0*,0.1,0.8,21.2
O=C(Nc1ccc(N2CCCCC2)cc1)c1ccc(F)cc1,-12.6,1,-2.1,15.8,1.2,-16.1
CN(CC(=O)Nn1cnnc1)S(=O)(=O)c1ccc(Br)cc1,3.6,0.2,82.7*,-2.4,0.7,34.8
C=CCNC(=S)NNC(=O)c1cccn(Cc2ccc(Cl)cc2Cl)c1=O,-8.9,0.7,26.5,6.6,0.3,68.4*
CC(C)N(CCNS(=O)(=O)c1ccc(Cl)cc1)C(C)C,-0.3,0.6,42.8,-1.4,0.5,53.8*
Cc1ccc(-c2nn(CC(=O)O)c(=O)c3ccccc23)cc1,9.5,·,·,-8.1,·,·
O=C1c2ccccc2C(Nc2ccc(Cl)cn2)N1c1ccccn1 (stereo not drawn),-2.5,·,·,2.3,·,·
CCN(CC)C(=O)c1sc(NC(=O)c2ccoc2C)c(C(=O)OC)c1C,·,0.9,14.4,·,0.7,31.3
